Results taken from publication PMC7819943, “Rice protein-binding microarrays: a tool to detect cis-acting elements near promoter regions in rice”.
Over roughly 35,000 sequences, “fluorescence intensity (a.u.)” has its median near 10,000; the highest 2% begin near 52,000. The sample holds the highest values, similar sequences and a random draw of the others, so the mix is not that of the screen.

What follows are sequences tested against T1, OsWOX13 (Oryza sativa, UniProt Q5QMM3 1-267) (assay: protein-binding microarray (RPBM); PBS, 2% BSA, 51.3 ng/ul salmon testes DNA, 50 uM zinc acetate, 200 nM TF, 25 C, 1 h; high values mean tight binding). Settings: protein: recombinant; tags: N-terminal polyhistidine and DsRed monomer fusion (pET32a); label: CyDye5-dUTP incorporated in the synthesized complementary strand; 3' TTTTT single-stranded linker to array surface; dsDNA, one strand shown.
T1 sequence: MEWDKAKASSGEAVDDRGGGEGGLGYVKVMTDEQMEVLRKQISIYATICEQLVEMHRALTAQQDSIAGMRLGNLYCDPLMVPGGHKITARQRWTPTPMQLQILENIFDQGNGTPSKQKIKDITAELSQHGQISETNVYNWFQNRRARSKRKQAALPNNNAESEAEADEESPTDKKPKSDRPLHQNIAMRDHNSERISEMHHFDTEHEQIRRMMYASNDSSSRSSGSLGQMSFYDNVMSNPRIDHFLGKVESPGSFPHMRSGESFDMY
Outline: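 Transcription factors were made in E. coli BL21-CodonPlus as N-terminal fusions to a polyhistidine tag and DsRed, then purified on Ni–NTA. After primer extension with Cy5-dUTP and blocking with 2% BSA, a custom Agilent array was exposed for 1 h at 25 °C to 200 nM protein in PBS, 2% BSA, salmon testes DNA and 50 µM zinc acetate. Washed arrays were scanned on an Axon 4000B, and the binding signal is per-feature fluorescence intensity in arbitrary units.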
“TCTTCACATGAATGATGAAATTGCTAGTAGCATGTCTTCACGGAGTCACCTAGTGCAG” was tested, and the binding signal was 3410 fluorescence intensity (a.u.).
For “AATTCAAGCTCATCACTGATTTGATAAGACATTAAGATAGCGGAGTCACCTAGTGCAG”, the binding signal was 4050 fluorescence intensity (a.u.).
In the case of “CAGTTATGTGATTGGACTATAAATACGATATATGTTGTGTCGGAGTCACCTAGTGCAG”, the binding signal is reported as 28700 fluorescence intensity (a.u.).
With “ATGATTGACAAGATGAATCAGCACGCTGTTGGAAAAGGGACGGAGTCACCTAGTGCAG” the binding signal was 55400 fluorescence intensity (a.u.).
In the case of “AATTAATTTCTAAATACAATCATTATTCACCTCGTAATATCGGAGTCACCTAGTGCAG”, the binding signal is reported as 7210 fluorescence intensity (a.u.).
For “ATTAAGTCTAATTAATCTGTTATTAGCAAATGTTTACTGTCGGAGTCACCTAGTGCAG”, the binding signal was 11100 fluorescence intensity (a.u.).
With “ATTGATTTGATTGTATTCATAATCATACAATTATCTTAGCCGGAGTCACCTAGTGCAG” the binding signal was 65200 fluorescence intensity (a.u.).
In the case of “TGGACAACAATTCTTGATTGAATTTAATTAACGGATAACGCGGAGTCACCTAGTGCAG”, the binding signal is reported as 28000 fluorescence intensity (a.u.).
With “TAATTGATGTAATTTAAATTATTCTTGGTCTTAGTGTATACGGAGTCACCTAGTGCAG” the binding signal was 54800 fluorescence intensity (a.u.).
For “GGTAATATTTTGATTAAATTTGACTAAATTTTGTTTAAAACGGAGTCACCTAGTGCAG”, the binding signal was 11800 fluorescence intensity (a.u.).
“TCTAAATTTTCATGACATGGTACCATACTACAAATCCATCCGGAGTCACCTAGTGCAG” was tested, and the binding signal was 9500 fluorescence intensity (a.u.).
“TGCTAAAATTTTGACAATATTGTTAACTTGCTCTAGTTTACGGAGTCACCTAGTGCAG” was tested, and the binding signal was 6920 fluorescence intensity (a.u.).
“TTCGAAAATTACCTGTAACCTTCCATCCATCACACACACACGGAGTCACCTAGTGCAG” was tested, and the binding signal was 3500 fluorescence intensity (a.u.).
“GGGGCAAATTGGTCTTGTCATGAAAGCTAAAAGCCAAAGGCGGAGTCACCTAGTGCAG” was tested, and the binding signal was 4730 fluorescence intensity (a.u.).
In the case of “TTATTAATTGATAAAATATAGAAATATTGATTTATTGTTTCGGAGTCACCTAGTGCAG”, the binding signal is reported as 52500 fluorescence intensity (a.u.).
With “CCCTTGATTTACTTGATAATTTGTTATAGGTCCCTATCCCCGGAGTCACCTAGTGCAG” the binding signal was 53400 fluorescence intensity (a.u.).
In the case of “AAGATTTGTCTCATAAATTAGTCGCAATATGTGTAATTAGCGGAGTCACCTAGTGCAG”, the binding signal is reported as 7560 fluorescence intensity (a.u.).
For “ATTGAATAATCAAAATTTCAATCTTTGATCGATGAGGTATCGGAGTCACCTAGTGCAG”, the binding signal was 12100 fluorescence intensity (a.u.).
For “ATTAATTGGTCGTGTATTAGCAAACGATATATATATCGGTCGGAGTCACCTAGTGCAG”, the binding signal was 50500 fluorescence intensity (a.u.).
For “AAACTGATTCTTTGATTATTGACGTCTCATAGACCTACGTCGGAGTCACCTAGTGCAG”, the binding signal was 31600 fluorescence intensity (a.u.).
In the case of “GTAATTAACAGCAATCAGCAAGTGGCCTAATTGCCAACCTCGGAGTCACCTAGTGCAG”, the binding signal is reported as 56700 fluorescence intensity (a.u.).
For “GGTTCAACGGTACCCTTGATTGCTATAGAGAGTGATATATCGGAGTCACCTAGTGCAG”, the binding signal was 4670 fluorescence intensity (a.u.).
With “AGATACTTAATTAGTGTCTTCTATAAGCAAAGGTCAGGAACGGAGTCACCTAGTGCAG” the binding signal was 11300 fluorescence intensity (a.u.).
In the case of “CCCTTACTGATTGGACGGTCCCGCGCATAAGCATGCGCACCGGAGTCACCTAGTGCAG”, the binding signal is reported as 27800 fluorescence intensity (a.u.).
For “ATCAAATCAATAATTGAATATATTTTCATAATAAATTTGTCGGAGTCACCTAGTGCAG”, the binding signal was 29400 fluorescence intensity (a.u.).
With “CCCAATTGGTGATTAGATAATCCTGTCACTTTCTTCAAGTCGGAGTCACCTAGTGCAG” the binding signal was 54100 fluorescence intensity (a.u.).
In the case of “CTAATGACGAATTAATTAGAATTAATAGATTTATCTTGCACGGAGTCACCTAGTGCAG”, the binding signal is reported as 53300 fluorescence intensity (a.u.).
In the case of “ACACTAAATTAATGTATGCAATGTCCATTGGTAAATAACTCGGAGTCACCTAGTGCAG”, the binding signal is reported as 14900 fluorescence intensity (a.u.).
“GTTTATTTATAATTATATTATATTAATATTGTTTGAAAATCGGAGTCACCTAGTGCAG” was tested, and the binding signal was 8200 fluorescence intensity (a.u.).
“TAGTGATTTTGTGAAATCTCAAAATATATTGATCCAGCTTCGGAGTCACCTAGTGCAG” was tested, and the binding signal was 5030 fluorescence intensity (a.u.).
In the case of “AATCAAATCATCTCATCAAAGTCCAATCCCGCTAGCTCCACGGAGTCACCTAGTGCAG”, the binding signal is reported as 9000 fluorescence intensity (a.u.).
For “CCAAATTTAATTTTACCTATTTTAAATGTGGCGATATATCCGGAGTCACCTAGTGCAG”, the binding signal was 17900 fluorescence intensity (a.u.).
“ATTGTTGCTGCTGCTGGATTGATTAGTGGTTAAGCAGATTCGGAGTCACCTAGTGCAG” was tested, and the binding signal was 5320 fluorescence intensity (a.u.).
For “ACCATCATCAATTGATAGTTCTTGTTTCTCTAGTAGTAAGCGGAGTCACCTAGTGCAG”, the binding signal was 9360 fluorescence intensity (a.u.).
“CTGAAACTGATTGAACTTTTGTCCATTTTCAGATCGTGTACGGAGTCACCTAGTGCAG” was tested, and the binding signal was 49400 fluorescence intensity (a.u.).
“CTTTATTGATAGGATAAAATTGTTACATCGTTTACCAGATCGGAGTCACCTAGTGCAG” was tested, and the binding signal was 52600 fluorescence intensity (a.u.).
In the case of “TGTGGCTAAATTTATCAATTGAATGGGCTAGAGGCACGCTCGGAGTCACCTAGTGCAG”, the binding signal is reported as 17400 fluorescence intensity (a.u.).
“ATCCAATCATACTCCAAGATCTGAAGAGAAGGAGGGATTGCGGAGTCACCTAGTGCAG” was tested, and the binding signal was 11900 fluorescence intensity (a.u.).
For “TTGGGTGGCAATTATTAATCAGTCATGTCATTCAACTAGACGGAGTCACCTAGTGCAG”, the binding signal was 11700 fluorescence intensity (a.u.).
For “ATATAATTAAATGATTAATTAATTAGTACCGTTTTACTTGCGGAGTCACCTAGTGCAG”, the binding signal was 65500 fluorescence intensity (a.u.).
In the case of “ACGGTGTGATTAATTACGTCGCGATCATGTTGTGCTAATCCGGAGTCACCTAGTGCAG”, the binding signal is reported as 32500 fluorescence intensity (a.u.).
For “ACTATTGGAGTATGGTGCGTGATTGTCCACAATTTATTCACGGAGTCACCTAGTGCAG”, the binding signal was 3150 fluorescence intensity (a.u.).
For “ACAGATTAATTAGGCTTAATATATTCATATCGCAGTTTACCGGAGTCACCTAGTGCAG”, the binding signal was 50500 fluorescence intensity (a.u.).
With “CAGATCAATTTATCGAGATTGATCAAAAGCAAGATGATGCCGGAGTCACCTAGTGCAG” the binding signal was 35000 fluorescence intensity (a.u.).
“TACACCTTTGACAGACAACAAAGCATTGAATCTTCTATGCCGGAGTCACCTAGTGCAG” was tested, and the binding signal was 5260 fluorescence intensity (a.u.).
For “ATGTTCCTATCAGTTGCTAATTATTAGTGTGACATCAATCCGGAGTCACCTAGTGCAG”, the binding signal was 16300 fluorescence intensity (a.u.).
For “TGTTTGGATGATTTTATGGATGATCACTTCTCTTTATTTACGGAGTCACCTAGTGCAG”, the binding signal was 3280 fluorescence intensity (a.u.).
For “ATAACAGTGATTGATCTGTTAAATATCCGATACGGGTAGGCGGAGTCACCTAGTGCAG”, the binding signal was 65200 fluorescence intensity (a.u.).
